Inconclusive results are not listed. A call without a number means that no potency is given here. Activity calls are given as the source filed them. Unless noted, calls come from the whole dose curve.
Key:
[1] = qHTS for Inhibitors of the Functional Ribonucleoprotein Complex (vRNP) of Lassa (LASV) Arenavirus: LASV Primary Screen - GLuc reporter signal (AID 1347082; calls by dose curve; tested in HEK293 reporter line; note: nearly all actives have a fitted effect of over 60% in size; note: potency is the fitted concentration of half-maximal effect)
[2] = qHTS for Inhibitors of the Functional Ribonucleoprotein Complex (vRNP) of Lymphocytic Choriomeningitis Arenaviruses (LCMV): Viability assay - alamar blue signal for LCMV Primary Screen (AID 1347085; calls by dose curve; tested in HEK293 reporter line; note: nearly all actives have a fitted effect of over 80% in size; note: potency is the fitted concentration of half-maximal effect)
[3] = molecular target: Nucleoprotein (Lymphocytic choriomeningitis virus (strain Armstrong)) (UniProt P09992); experiment: qHTS for Inhibitors of the Functional Ribonucleoprotein Complex (vRNP) of Lymphocytic Choriomeningitis Arenaviruses (LCMV): LCMV Primary Screen - GLuc reporter signal (AID 1347086); note: nearly all actives have a fitted effect of over 70% in size; note: potency is the fitted concentration of half-maximal effect
Nucleoprotein (Lymphocytic choriomeningitis virus (strain Armstrong)), sequence (P09992 whole entry, looked up): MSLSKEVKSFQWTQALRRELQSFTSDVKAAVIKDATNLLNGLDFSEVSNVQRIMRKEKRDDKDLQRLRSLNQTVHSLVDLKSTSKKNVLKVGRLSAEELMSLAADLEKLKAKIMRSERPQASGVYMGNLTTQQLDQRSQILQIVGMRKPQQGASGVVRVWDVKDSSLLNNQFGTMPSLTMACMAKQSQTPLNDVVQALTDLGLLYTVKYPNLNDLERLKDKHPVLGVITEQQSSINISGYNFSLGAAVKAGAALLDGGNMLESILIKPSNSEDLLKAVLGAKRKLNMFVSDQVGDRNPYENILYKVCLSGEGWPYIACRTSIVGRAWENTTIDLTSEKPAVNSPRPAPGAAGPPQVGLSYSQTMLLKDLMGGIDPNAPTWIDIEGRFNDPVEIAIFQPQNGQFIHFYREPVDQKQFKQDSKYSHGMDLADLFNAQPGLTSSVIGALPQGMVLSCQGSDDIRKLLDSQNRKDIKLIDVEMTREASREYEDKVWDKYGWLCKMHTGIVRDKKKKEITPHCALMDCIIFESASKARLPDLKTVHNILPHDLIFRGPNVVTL

[4] = Confirmatory qHTS to identify inhibitors of SARS-CoV-2 cell entry (AID 1645844); note: potency is the fitted concentration of half-maximal effect; nearly all actives have a fitted effect of over 45% in size
Outline: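 HEK293-ACE2 cells were pretreated 1 h with compound, then infected with MLV-based pseudoparticles bearing C-terminally truncated Wuhan-Hu-1 spike for 48 h at 37C; luciferase luminescence normalized to spike PP and bald PP wells.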

[5] = Cytotoxicity counterscreen for inhibitors of SARS-CoV-2 cell entry (AID 1645845); note: nearly all actives have a fitted effect of over 50% in size; note: potency is the fitted concentration of half-maximal effect
Outline: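 HEK293-ACE2 cells (Expi293F stably expressing human ACE2) seeded overnight, then compound for 1 h plus 48 h at 37C. Viability as ATP content by luminescence; normalized to wells with cells and media-only wells.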

[6] = VSVG counterscreen qHTS to identify inhibitors of SARS-CoV-2 cell entry (AID 1645847); note: potency is the fitted concentration of half-maximal effect; nearly all actives have a fitted effect of over 65% in size
Outline: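 Luminescence read after 48 h infection at 37 C with VSV-G-pseudotyped MLV particles, following 1 h compound exposure of Expi293F cells stably expressing human ACE2; scaled between bald particle and VSV-G particle wells.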

[7] = qHTS for inhibitors of Rabies Virus screened against the NCATS CANVASS Library (AID 1347402)
[8] = Confirmatory qHTS for VERO E6 Cytotoxicity Assay: Counterscreen for SARS-CoV-2 CPE Assay (AID 1508605); note: potency is the fitted concentration of half-maximal effect; nearly all actives have a fitted effect of over 60% in size
[9] = Confirmatory qHTS for activators (rescue) of SARS-CoV-2 Cytopathic Effect (CPE) (AID 1508606); note: potency is the fitted concentration of half-maximal effect; nearly all actives have a fitted effect of over 70% in size
[10] = Primary qHTS to identify inhibitors of SARS-CoV-2 cell entry (AID 1645846); conditions: activity change, negative = inhibition: at 57.1 µM (top of the series) unless noted; note: nearly all actives have a fitted effect of over 45% in size; note: potency is the fitted concentration of half-maximal effect
Outline: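 Entry measured by luciferase signal 48 h after adding SARS-CoV-2-S pseudotyped MLV particles to HEK293-ACE2 cells preincubated 1 h with compounds. Normalisation: bald particles and spike particles.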

[11] = molecular target: Alpha-galactosidase (Coffea arabica) (UniProt Q42656); experiment: Counterscreen for Glucocerebrosidase Inhibitors: qHTS Assay for Coffee Bean alpha-Galactosidase at pH 4.5 (AID 957; active = well fitted curve in the direction sought with a large enough effect; an effect the other way counts as inactive or inconclusive)
Alpha-galactosidase (Coffea arabica), sequence (Q42656 whole entry, looked up): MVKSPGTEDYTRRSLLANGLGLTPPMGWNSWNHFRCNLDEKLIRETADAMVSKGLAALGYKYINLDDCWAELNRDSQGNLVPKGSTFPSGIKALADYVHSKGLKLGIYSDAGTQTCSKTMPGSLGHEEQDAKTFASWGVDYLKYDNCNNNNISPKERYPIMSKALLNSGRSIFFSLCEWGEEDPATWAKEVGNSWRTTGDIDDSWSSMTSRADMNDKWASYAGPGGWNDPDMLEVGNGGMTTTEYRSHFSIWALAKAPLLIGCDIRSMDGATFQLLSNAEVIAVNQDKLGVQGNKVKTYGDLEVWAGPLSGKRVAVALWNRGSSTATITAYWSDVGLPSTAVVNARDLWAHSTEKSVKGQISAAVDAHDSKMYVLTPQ
Outline: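 Coffee bean enzyme (2 nM) with 80 uM 4-methylumbelliferyl alpha-D-galactopyranoside in 50 mM citric acid, 0.005% Tween-20, pH 4.5, 20 min at room temperature; compounds 0.7 nM–77 uM. Stopped at pH 10, fluorescence 365/440 nm; AC50 from Hill fits.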

[12] = molecular target: Alpha-galactosidase (Coffea arabica) (UniProt Q42656); experiment: Counterscreen for Glucocerebrosidase Inhibitors: qHTS Assay for Coffee Bean alpha-Galactosidase at pH 5.9 (AID 998; active = well fitted curve in the direction sought with a large enough effect; an effect the other way counts as inactive or inconclusive)
Outline: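 Green coffee bean enzyme (2 nM) with 4-methylumbelliferyl alpha-D-galactopyranoside (80 uM) in 50 mM citric acid, 0.005% Tween-20, pH 5.9, 20 min at room temperature; compounds 0.7 nM–77 uM. Stopped at pH 10, fluorescence Ex365/Em440; Hill-fit AC50.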

[13] = Validation screen for inhibitors of Lassa infection (AID 463096)
[14] = Inducers of the Endoplasmic Reticulum Stress Response (ERSR) in human glioma: Validation (AID 504836; active = well fitted curve in the direction sought with a large enough effect; an effect the other way counts as inactive or inconclusive)
Outline: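 Stably transfected U87-MG glioma cells carrying a GRP78-based luciferase sensor; 16 h compound incubation. Luminescence end-point read 10 min after Bright-Glo addition at room temperature.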

[15] = molecular target: Peroxisome proliferator-activated receptor delta (Homo sapiens) (UniProt Q03181); experiment: qHTS assay for small molecule agonists of peroxisome proliferator-activated receptor delta signaling (AID 588534)
Peroxisome proliferator-activated receptor delta (Homo sapiens), sequence (Q03181 whole entry, looked up): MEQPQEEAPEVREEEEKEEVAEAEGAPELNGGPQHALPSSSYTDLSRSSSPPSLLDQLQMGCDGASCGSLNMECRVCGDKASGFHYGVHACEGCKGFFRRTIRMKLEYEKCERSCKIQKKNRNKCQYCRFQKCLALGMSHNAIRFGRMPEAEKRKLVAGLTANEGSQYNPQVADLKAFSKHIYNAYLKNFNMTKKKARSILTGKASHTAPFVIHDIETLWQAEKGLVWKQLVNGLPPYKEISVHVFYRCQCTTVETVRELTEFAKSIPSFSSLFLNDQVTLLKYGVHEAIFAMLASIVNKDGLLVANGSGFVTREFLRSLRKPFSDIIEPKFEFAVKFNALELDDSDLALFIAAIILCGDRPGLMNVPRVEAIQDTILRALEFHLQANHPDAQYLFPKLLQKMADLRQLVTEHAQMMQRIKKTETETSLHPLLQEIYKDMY
Outline: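 Cells carrying a PPAR-delta beta-lactamase reporter were treated with compounds for 18 h at 37 °C in agonist mode. CCF4 fluorescence was read after 2 h; EC50 and efficacy from Hill fits.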

[16] = Primary qHTS for inhibitors of SARS-S pseudo-typed particle cell entry (AID 1479145); note: nearly all actives have a fitted effect of over 45% in size
[17] = Primary qHTS for Huh7 cytotoxicity: counterscreen for inhibitors of MERS-S pseudotyped particle cell entry (AID 1479147); conditions: outcome: dose series up to 57.1 µM unless noted
[18] = Primary qHTS for Vero E6 cytotoxicity: counterscreen for inhibitors of SARS-S pseudo-typed particle cell entry (AID 1479150); conditions: outcome: dose series up to 57.1 µM unless noted
[19] = qHTS profiling of the MIPE4 collection as inhibitors of Plasmodium falciparum (3D7) proliferation (AID 743344; call rule not given here); conditions: P. falciparum 3D7 in erythrocytes, SYBR Green DNA fluorescence, 72 h; at 28.5 µM (top of the series) unless noted
Outline: (§1)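 Erythrocytes infected with P. falciparum (0.3% parasitemia, 2.5% hematocrit) incubated with compounds 72 h at 37 C, 5% CO2. Lysis with saponin/Triton buffer containing SYBR Green I, overnight at room temperature in the dark; DNA fluorescence (485/535 nm) normalised to 0.29 uM artemisinin and DMSO.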

[20] = qHTS profiling of the MIPE4 collection as inhibitors of Plasmodium falciparum (DD2) proliferation (AID 743345; call rule not given here); conditions: P. falciparum Dd2 in erythrocytes, SYBR Green DNA, 72 h; at 28.5 µM (top of the series) unless noted
Outline: as §1

[21] = qHTS profiling of the MIPE4 collection as inhibitors of Plasmodium falciparum (HB3) proliferation (AID 743347; call rule not given here); conditions: P. falciparum HB3 in erythrocytes, SYBR Green DNA, 72 h; at 28.5 µM (top of the series) unless noted
Outline: as §1

With O=C(O)C1(Cc2cccc(Nc3nccs3)n2)CCC(Oc2cccc(Cl)c2F)CC1 (stereo not given) the Potency [1] was “inactive”, the Potency [2] was “inactive” and the Potency [3] was “inactive”. The Potency [4] was 10.8 µM (active), the Potency [5] was “inactive” and the Potency [6] was 12.1 µM (active).
In the case of O=c1c(O)c(-c2ccccc2)oc2ccccc12, the Potency [1] is reported as “inactive”, the Potency [2] is reported as “inactive” and the Potency [3] is reported as “inactive”.
For COc1c(O)cc(O)c2c(=O)cc(-c3ccccc3)oc12, the Potency [1] was “inactive”, the Potency [2] was “inactive” and the Potency [3] was “inactive”. For the same molecule, the outcome [7] was “inactive”.
In the case of Cc1cccc(Nc2nc(-c3ccncc3)cs2)c1, the Potency [1] is reported as “inactive”, the Potency [2] is reported as “inactive” and the Potency [3] is reported as “inactive”. The Potency [8] was 10 µM (active), the Potency [9] was 0.794 µM (active) and the Potency [4] was 4.29 µM (active). For the same molecule, the Potency [10] was 10 µM (active).
For C=CCc1ccc(O)c(-c2ccc(O)c(CC=C)c2)c1, the Potency [1] was “inactive”, the Potency [2] was “inactive” and the Potency [3] was “inactive”.
In the case of COc1cc2c(cc1OC)[C@@H]1Cc3ccc(OC)c(OC)c3CN1CC2, the Potency [1] is reported as “inactive”, the Potency [2] is reported as “inactive” and the Potency [3] is reported as “inactive”.
For COc1cc(C(C)C)c2c(c1)S(=O)(=O)N(COc1cc(=O)n3cccc(OCCN4CCCCC4)c3n1)C2=O, the Potency [1] was “inactive”, the Potency [2] was “inactive” and the Potency [3] was “inactive”. For the same molecule, the Potency [5] was “inactive” and the activity change, negative = inhibition [10] was -36.9%.
With Nc1nc(Cl)nc2c1ncn2[C@@H]1O[C@H](COP(=O)(O)OP(=O)(O)OP(=O)(O)O)[C@@H](O)[C@H]1O the Potency [1] was “inactive”, the Potency [2] was “inactive” and the Potency [3] was “inactive”.
For COc1cc2c(cc1OC)C(C)N(Cc1ccc3c(c1)OCO3)CC2 (stereo not given), the Potency [1] was “inactive”, the Potency [2] was “inactive” and the Potency [3] was “inactive”.
In the case of COc1cc(OC)c(NC(=O)Nc2cc(C)on2)cc1Cl, the Potency [1] is reported as “inactive”, the Potency [2] is reported as “inactive” and the Potency [3] is reported as “inactive”. The Potency [5] was “inactive” and the activity change, negative = inhibition [10] was -15.8%.
In the case of CN(C)CC[C@H](CSc1ccccc1)Nc1ccc(S(=O)(=O)NC(=O)c2ccc(N3CCN(Cc4ccccc4-c4ccc(Cl)cc4)CC3)cc2)cc1[N+](=O)[O-], the Potency [1] is reported as “inactive”, the Potency [2] is reported as “inactive” and the Potency [3] is reported as “inactive”. The Potency [5] was “inactive” and the activity change, negative = inhibition [10] was 1.37%.
With COc1cc2c(cc1OC)-c1cc3cc(OC)c(OC)cc3c(=O)n1CC2 the Potency [1] was “inactive”, the Potency [2] was “inactive” and the Potency [3] was “inactive”.
For O=C1NC(=O)C(=Cc2ccc(-c3ccc(F)cc3O)o2)S1, the Potency [1] was “inactive”, the Potency [2] was “inactive” and the Potency [3] was “inactive”.
For Cc1nc(NC(=O)N2CCC[C@@H]2C(N)=O)sc1-c1csc(C(C)(C)C)n1, the Potency [1] was “inactive”, the Potency [2] was “inactive” and the Potency [3] was “inactive”.
With CC1(C)CCC[C@@]2(C)C1CC[C@@](C)(O)[C@@H]2CC[C@@](C)(O)C1CO1 (stereo not given in full) the Potency [1] was “inactive”, the Potency [2] was “inactive” and the Potency [3] was “inactive”.
In the case of C=CC(=O)Nc1cccc(Sc2nc(Nc3ccc(N4CCN(C)CC4)cc3)ncc2Cl)c1, the Potency [1] is reported as “inactive”, the Potency [2] is reported as “inactive” and the Potency [3] is reported as “inactive”. The Potency [5] was 8.91 µM (active) and the Potency [10] was 3.98 µM (active).
In the case of Nc1ccc(S(=O)(=O)Nc2ncccn2)cc1, the Potency [1] is reported as “inactive”, the Potency [2] is reported as “inactive” and the Potency [3] is reported as “inactive”.
For C[C@]12CC[C@@H]3c4ccc(O)cc4CC[C@H]3[C@@H]1CC[C@@H]2O, the outcome [11] was “inactive”, the outcome [12] was “inactive” and the Potency [13] was “inactive”. The outcome [14] was “inactive”, the Potency [15] was “inactive” and the Potency [1] was “inactive”. For the same molecule, the Potency [2] was “inactive”, the Potency [3] was “inactive” and the Potency [16] was “inactive”. The outcome [17] was “inactive” and the outcome [18] was “inactive”.
For NS(=O)(=O)c1ccc(Nc2nc(OCC3CCCCC3)c3[nH]cnc3n2)cc1, the Potency [1] was “inactive”, the Potency [2] was “inactive” and the Potency [3] was “inactive”. For the same molecule, the Potency [5] was “inactive”.
With CN1CCN(c2cccc(Nc3nc4c(-c5ccc(S(C)(=O)=O)cc5)cccn4n3)c2)CC1 the Potency [1] was “inactive”, the Potency [2] was “inactive” and the Potency [3] was “inactive”. The Potency [5] was “inactive”.
With Oc1ccc2c(c1)OCC1(O)Cc3cc(O)c(O)cc3C21 (stereo not given) the Potency [1] was “inactive”, the Potency [2] was “inactive” and the Potency [3] was “inactive”.
For COc1cc(O)c2c(=O)c(-c3ccc(O[C@@H]4O[C@H](CO)[C@@H](O)[C@H](O)[C@H]4O)cc3)coc2c1, the Potency [1] was “inactive”, the Potency [2] was “inactive” and the Potency [3] was “inactive”.
In the case of O=C(Nc1ccccc1)c1cc([N+](=O)[O-])ccc1Cl, the outcome [11] is reported as “inactive”, the outcome [12] is reported as “inactive” and the outcome [14] is reported as “inactive”. The Potency [15] was “inactive”, the Potency [1] was “inactive” and the Potency [2] was “inactive”.
For O=C1CSC(=O)N1C(CCc1ccncc1)COc1ccc(-c2cccc([N+](=O)[O-])c2)cc1 (stereo not given), the Potency [1] was 17.2 µM (active) and the Potency [3] was 7.69 µM (active).
For FC(F)(F)c1ccc(C=Cc2nc(COc3ccc(CCCCn4ccnn4)cc3)co2)cc1, the Potency [1] was 0.0432 µM (active) and the Potency [3] was 0.0217 µM (active).
In the case of CC(C)(C)NC(=O)Nc1cccc(Nc2ncc(F)c(NC(C)(C)CO)n2)c1, the Potency [1] is reported as “inactive” and the Potency [3] is reported as “inactive”.
In the case of NC(=O)c1cccc2[nH]c(-c3ccc([C@H]4CCCN4)cc3F)nc12, the Potency [1] is reported as “inactive”, the Potency [2] is reported as “inactive” and the Potency [3] is reported as “inactive”. For the same molecule, the Potency [5] was 11.2 µM (active) and the Potency [10] was 31.6 µM (active).
In the case of COc1ccc(NC(=O)/C=C/c2ccc(Cl)cc2)cc1, the Potency [1] is reported as “inactive” and the Potency [3] is reported as “inactive”.
For CC1(C)Oc2cc3oc(-c4cc(O)cc(O)c4)cc3cc2CC1O (stereo not given), the Potency [1] was “inactive” and the Potency [3] was “inactive”.
With COc1ccc2nc3cc(Cl)ccc3c(Nc3cc(CN4CCCC4)c(O)c(CN4CCCC4)c3)c2n1 the Potency [1] was “inactive” and the Potency [3] was “inactive”.
For CC(N[C@H]1CCCC[C@H]1NC(=O)c1ccc(Cl)cc1)c1cccc2ccccc12 (stereo not given in full), the parasite growth, % of DMSO control [19] was 31.1%, the parasite growth remaining, % of DMSO control (lower = more inhibition) [20] was 79.2% and the growth, % of control [21] was 39.9%. The Potency [1] was “inactive”, the Potency [2] was 3.43 µM (active) and the Potency [3] was 4.85 µM (active). For the same molecule, the Potency [5] was “inactive” and the Potency [10] was 28.2 µM (active).
In the case of Nc1ncnc2c1nc(Br)n2C1OC2COP(=O)(O)O[C@@H]2C1O (stereo not given in full), the outcome [14] is reported as “inactive”, the Potency [1] is reported as “inactive” and the Potency [2] is reported as “inactive”. For the same molecule, the Potency [3] was “inactive”.
In the case of C[C@H](NC(=O)c1sccc1OCc1ccc(Cl)cc1)c1ccccc1, the Potency [1] is reported as “inactive”, the Potency [2] is reported as “inactive” and the Potency [5] is reported as “inactive”.

Reference: PubChem BioAssay (NCATS)
